VACV mCherry inh: qHTS for Stage-Specific Inhibitors of Vaccinia Orthopoxvirus: mCherry Reporter Primary qHTS; Vaccinia virus mCherry reporter infection, fluorescence; Potency, µM (highest dose often 36.5 µM), actives largely listed as inhibitors; actives 0.63% (n = 310,000); calls by dose curve; tested in A549 cells; further: nearly all actives have a fitted effect of over 35% in size
MARV entry inh: qHTS for inhibitors of binding or entry into cells for Marburg Virus; Potency, µM (doses to about 37.8 µM), actives largely listed as inhibitors; Marburg virus pseudotyped entry inhibition, cell reporter; AID 540276, 2011; actives 1.8% (n = 300,000); calls by dose curve; tested in HEK293 cells
Vaccinia Venus: qHTS for Stage-Specific Inhibitors of Vaccinia Orthopoxvirus: Venus Reporter Primary qHTS | actives 0.46% (n = 330,000) | AID 720580, 2013 | Potency, µM (titrated, usually from 36.5 µM), most hits filed as inhibitors | Vaccinia virus Venus reporter expression, fluorescence; calls by dose curve; tested in A549 cells; further: nearly all actives have a fitted effect of over 30% in size
Lassa entry inh: qHTS for Inhibitors of binding or entry into cells for Lassa Virus; Lassa virus pseudotype entry inhibition, cell reporter; AID 540256, 2011; actives 1.2% (n = 300,000); Potency, µM (doses to about 37.9 µM), usual class: inhibitors; calls by dose curve; tested in HEK293 cells; further: nearly all actives have a fitted effect of over 50% in size
FMDV inh: High Throughput Screening for Foot and Mouth Disease Virus Antivirals | FMDV antiviral cell-based qHTS | Potency, µM (doses to about 57.9 µM), usual class: inhibitors | AID 1159524, 2015 | actives 1.2% (n = 410,000); calls by dose curve; tested in HEK293T cells; further: read-out not given here; nearly all actives have a fitted effect of over 45% in size
Of the large screens only hits and unclear results are named; the others gave an inactive call. Compounds with a hit are over-represented: about 3.2% of the library has one in this group of screens.

Cc1c(C)n(C(=O)CN2CCN(c3ccccn3)CC2)c2ccccc12	MARV entry inh inconclusive, FMDV inh 31.6µM (no result: VACV mCherry inh)
Cc1ccc(Sc2ccc(N3CCCC(C(=O)Nc4ccc(F)cc4F)C3)nn2)cc1 (stereo not given)	MARV entry inh inconclusive, Lassa entry inh 0.89µM
Cc1ccc(/C=N/NC(=O)c2cc(C)oc2C)cc1	MARV entry inh 10µM, Lassa entry inh inconclusive
O=C(O)c1ccc(-n2ncc(Cl)c(Cl)c2=O)cc1	FMDV inh inconclusive (no result: MARV entry inh, Lassa entry inh)
Cc1nn2c(=O)cc(COC(=O)c3ccc(NC(=O)COc4ccc(C)c(C)c4)cc3)nc2s1	FMDV inh 11.2µM (no result: MARV entry inh)
CCc1ccc(/C=C2\SC(=S)N(CCCC(=O)Nc3cc(C)on3)C2=O)cc1	FMDV inh 15.8µM (no result: MARV entry inh, Lassa entry inh)
Cc1ccc(S(=O)(=O)N2CCOCC2)cc1C(=O)OCC(=O)Nc1ccc2c(c1)OCO2	none
CC(=O)NC(=C(Cl)Cl)S(=O)(=O)c1ccccc1	VACV mCherry inh 7.94µM, MARV entry inh 10µM, Vaccinia Venus 8.91µM, Lassa entry inh inconclusive, FMDV inh 22.4µM
CC(=NNC(=S)Nc1ccc(C)cc1)c1ccccn1	VACV mCherry inh inconclusive, MARV entry inh inconclusive, Vaccinia Venus inconclusive, Lassa entry inh inconclusive
C/C(=N\Nc1nc(C)c(C)s1)c1ccc([N+](=O)[O-])cc1	VACV mCherry inh inconclusive, MARV entry inh inconclusive, Vaccinia Venus inconclusive, FMDV inh 28µM (no result: Lassa entry inh)
CCOc1cc(/C=N/NC(=O)COc2ccc(Cl)cc2)ccc1OS(=O)(=O)c1ccccc1	VACV mCherry inh inconclusive, MARV entry inh 6.5µM, Vaccinia Venus inconclusive, Lassa entry inh inconclusive
COc1ccc(/C=C/C(=O)NC(=S)Nc2ccccc2)cc1OC	none
CC(/C=C/c1ccccc1)=N\NC(N)=S	VACV mCherry inh 4µM, MARV entry inh inconclusive, Vaccinia Venus inconclusive
COc1ccc(/C=N/NC(=O)c2cccnc2)cc1COc1ccc([N+](=O)[O-])cc1	MARV entry inh inconclusive, Lassa entry inh inconclusive, FMDV inh 28µM
O=C(NCc1nc2ccccc2[nH]1)c1ccc(Cl)c(S(=O)(=O)N2CCCC2)c1	Vaccinia Venus inconclusive
O=c1c2ccccc2sn1-c1ccc(F)cc1	none (no result: MARV entry inh, Lassa entry inh)
COc1cc(Cl)c(C)cc1NC(=O)CCn1c(=O)c2cccn2c2cccnc21	none (no result: MARV entry inh)
COC1=C(OC)C(Cl)=C(CC2C(=O)OC(C)(C)OC2=O)CC1	none (no result: VACV mCherry inh, Vaccinia Venus, Lassa entry inh, FMDV inh)
CCCC[C@@H](C)C[C@@H](C)C(=O)N(C)[C@@H](CC(C)C)C(=O)N[C@H](C(=O)N(C)[C@H](C(=O)N1C[C@@H](O)C[C@H]1C(=O)N1C(=O)C=C[C@@H]1C)C(C)C)C(C)OC(C)=O (stereo not given in full)	VACV mCherry inh inconclusive, Vaccinia Venus 10µM, FMDV inh inconclusive (no result: MARV entry inh, Lassa entry inh)
Cc1ccc2c(c1)cc(C(=O)NCc1ccc(F)cc1)n2C	MARV entry inh inconclusive, Lassa entry inh 2µM
CN(C)CC1CC/C(=C\c2ccc(O)cc2)C1=O (stereo not given)	VACV mCherry inh inconclusive, MARV entry inh inconclusive, Lassa entry inh 11.2µM, FMDV inh inconclusive
Cc1ccc(Cn2ccc(NC(=O)c3nn(C)cc3[N+](=O)[O-])n2)cc1	VACV mCherry inh inconclusive, MARV entry inh inconclusive
N#Cc1cc([N+](=O)[O-])c2sc(C(N)=O)[n+]([O-])c2c1	Lassa entry inh inconclusive (no result: VACV mCherry inh, Vaccinia Venus, FMDV inh)
CNc1nc(NCc2ccco2)c2ccccc2n1	Vaccinia Venus inconclusive (no result: MARV entry inh, Lassa entry inh, FMDV inh)
CCNC(=S)N/N=C/c1cccc(OCc2c(F)cccc2Cl)c1	MARV entry inh inconclusive, Lassa entry inh 9.2µM, FMDV inh inconclusive
CC[C@@H](C)[C@H]1O[C@]2(CC[C@@H]1C)C[C@@H]1C[C@@H](C/C=C(\C)[C@@H](O[C@H]3C[C@H](OC)[C@@H](O[C@H]4C[C@H](OC)[C@@H](O)[C@H](C)O4)[C@H](C)O3)[C@@H](C)/C=C/C=C3\CO[C@@H]4[C@H](O)C(C)=C[C@@H](C(=O)O1)[C@]34O)O2	MARV entry inh 6.3µM, Lassa entry inh inconclusive (no result: VACV mCherry inh, Vaccinia Venus, FMDV inh)
CC(C)C1C(c2ccccc2)N(C)C(c2ccccc2)CC1(O)c1ccccc1 (stereo not given)	VACV mCherry inh inconclusive, MARV entry inh 14.6µM, Lassa entry inh inconclusive
Cc1cc(C)cc(NC(=O)/C=C/c2ccc([N+](=O)[O-])s2)c1	none
O=C(Cn1cc(COc2ccc([N+](=O)[O-])cc2)nn1)c1ccc(O)cc1	none (no result: VACV mCherry inh, MARV entry inh, Vaccinia Venus, FMDV inh)
CCN(CC)CCOC(=O)c1ccc(NC(=O)CCCN2C(=O)S/C(=C/c3ccc(OC)cc3)C2=S)cc1	MARV entry inh inconclusive, Lassa entry inh inconclusive, FMDV inh 3.5µM
CCOc1cc(/C=C2\C(=O)ON=C2c2ccccc2)cc(Br)c1O	FMDV inh 11.2µM
O=C(COC(=O)c1ccc2ccccc2n1)Nc1cccc(S(=O)(=O)NC2=NCCCCC2)c1	none (no result: VACV mCherry inh, Vaccinia Venus)
CCCc1cc(=O)[nH]c(SCC(=O)c2cc(C)n(CCOC)c2C)n1	none (no result: VACV mCherry inh, Vaccinia Venus)
c1ccc(CN2CCN(c3ncnc4c3[nH]c3ccccc34)CC2)cc1	VACV mCherry inh 7.1µM, MARV entry inh inconclusive, Vaccinia Venus inconclusive, Lassa entry inh inconclusive, FMDV inh 10µM
CC(C)Cc1nc2cc(NS(=O)(=O)N(C)C)cc(C(=O)N3CCc4sccc4C3)c2n1C	none (no result: MARV entry inh, Lassa entry inh)
Cc1ccc(Nc2nc(N)c([N+](=O)[O-])c(N3CCOCC3)n2)cc1C	VACV mCherry inh inconclusive, MARV entry inh inconclusive, Vaccinia Venus inconclusive
NNC(=O)CNC(=O)CNS(=O)(=O)c1ccccc1	none
NC1=NC[C@H](Cc2ccc(O)cc2)N1CCCCC1CCCCC1	VACV mCherry inh 8.9µM, Vaccinia Venus inconclusive, FMDV inh inconclusive (no result: MARV entry inh, Lassa entry inh)
CCOC(=O)[C@]12Cc3ccccc3[C@H]1N(C(C)C)C(=O)c1ccccc12	VACV mCherry inh inconclusive, Vaccinia Venus inconclusive, FMDV inh 18µM (no result: MARV entry inh, Lassa entry inh)
CSC1=NC(C)(C)C=C(/C=C/c2ccc(Cl)cc2Cl)N1	MARV entry inh inconclusive, FMDV inh inconclusive
Cc1cnc(NC(=O)c2nn(C)cc2[N+](=O)[O-])s1	none
C(=C\c1nccc2ccccc12)/c1ccc(N2CCOCC2)cc1	none (no result: MARV entry inh, Lassa entry inh, FMDV inh)
O=C(Nc1ncc(S(=O)(=O)c2ccc([N+](=O)[O-])cc2)s1)c1ccccc1F	none (no result: MARV entry inh, Lassa entry inh)
COC(=O)c1[nH]c2cc(OC)ccc2c1NC(=O)CN1CCN(c2cccc(C)c2)C(C)C1 (stereo not given)	VACV mCherry inh inconclusive, MARV entry inh 15.8µM, Vaccinia Venus inconclusive, Lassa entry inh inconclusive, FMDV inh inconclusive
O=[N+]([O-])c1ccc(N=Nc2ccc(O)cc2O)cc1	VACV mCherry inh inconclusive, MARV entry inh inconclusive, Vaccinia Venus inconclusive, Lassa entry inh 10µM
CNc1nc(NCCOc2ccccc2Cl)c2sccc2n1	Vaccinia Venus inconclusive, FMDV inh inconclusive (no result: MARV entry inh, Lassa entry inh)
CC(C)N(C(=O)[C@H]1C[C@H](CC(=O)NCCC2=CCCCC2)C(=O)N2CCc3c([nH]c4ccc(Cl)cc34)[C@]12C)C(C)C	VACV mCherry inh inconclusive, Vaccinia Venus 16µM, FMDV inh inconclusive (no result: MARV entry inh, Lassa entry inh)
CC[C@@H](C)[C@H]1O[C@]2(CC[C@@H]1C)C[C@@H]1C[C@H](C/C=C(/C)[C@H](O[C@@H]3C[C@H](OC)[C@H](O[C@@H]4C[C@H](OC)[C@@H](O)[C@H](C)O4)[C@H](C)O3)[C@@H](C)/C=C\C=C3CO[C@@H]4[C@H](O)C(C)=C[C@@H](C(=O)O1)[C@]34O)O2 (tested in a mixture with another compound)	none (no result: VACV mCherry inh, MARV entry inh, Vaccinia Venus, Lassa entry inh)
CCOc1ccc(CCNC(=O)COC(=O)c2c(C)nn(-c3ccccc3)c2C)cc1OCC	none

Screens from PubChem BioAssay.
